Source: PubChem (several laboratories)
HCT116 PTEN-null: growth suppressors of cells with PTEN tumor suppressor deletion; 140,000 tested, 1.2% active; AID 827; HCT116 PTEN-null viability, CellTiter-Glo, 60 h; hits give low values; viability, % at 10 µM;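 active = viability at or below a set limit, 4 SD under the median of all tested compounds, cut at about 3.7% in these data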;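 note: PTEN knockout HCT116 line with beta catenin targeted HCT116 as companion control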
WT yeast gro inh: growth inhibition of WT yeast, mitochondrial fusion screen. mitochondrial fusion phenotypic screen, WT strain. inhibition, % at 10 µM. 190,000 tested, 2.1% active. AID 1362; in the data active = inhibition above about 58%; tested in S. cerevisiae
bCat KO growth: beta-catenin-lacking colon tumor cell growth suppression | HCT116 beta-catenin knockout viability, CellTiter-Glo, 60 h; hits give low values | viability, % at 10 µM | 140,000 tested, 1.5% active;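 active = viability at or under a set limit, the compound median less 4 SD, cut at about 6% in these data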
hDAT+cocaine: modulates human dopamine transporter uptake under cocaine; B-score at 10 µM; LLC-PK1 hDAT cells, [14C]-dopamine uptake with cocaine IC80; actives deviate in either direction; AID 449768; Q01959; 110,000 tested, 1.3% active;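 active = Z score or B-score, a plate-position-corrected score, falls beyond the plate's 99.7% confidence bounds, in either direction; inactive = both scores lie inside the 99.7% bounds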
Target sequence (Q01959 whole entry, looked up): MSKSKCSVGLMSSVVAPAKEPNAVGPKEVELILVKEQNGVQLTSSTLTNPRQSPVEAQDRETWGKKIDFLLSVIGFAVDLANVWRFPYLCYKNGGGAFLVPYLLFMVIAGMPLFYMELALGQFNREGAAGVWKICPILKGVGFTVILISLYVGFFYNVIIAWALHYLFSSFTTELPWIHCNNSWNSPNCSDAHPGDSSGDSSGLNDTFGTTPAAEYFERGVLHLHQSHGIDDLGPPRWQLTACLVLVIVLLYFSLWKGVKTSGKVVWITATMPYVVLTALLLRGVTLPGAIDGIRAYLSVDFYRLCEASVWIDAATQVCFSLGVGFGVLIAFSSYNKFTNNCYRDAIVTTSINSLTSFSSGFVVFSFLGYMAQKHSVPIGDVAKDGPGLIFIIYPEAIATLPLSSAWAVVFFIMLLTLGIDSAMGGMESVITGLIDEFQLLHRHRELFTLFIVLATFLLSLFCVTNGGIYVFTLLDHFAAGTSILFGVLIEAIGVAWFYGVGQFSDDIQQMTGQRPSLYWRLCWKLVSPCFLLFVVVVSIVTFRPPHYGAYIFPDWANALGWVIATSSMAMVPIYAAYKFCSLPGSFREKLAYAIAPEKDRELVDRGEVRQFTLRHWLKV
Each line names hits and unclear results; the compound was inactive in the other large screens; ! = not active in a repeat. Compounds with a hit are over-represented: about 3.6% of the library has one in this group of screens.

C/C(=N\NC(=S)NCc1ccccc1)c1ccc2c(c1)OCCO2	none (no result: HCT116 PTEN-null, bCat KO growth, hDAT+cocaine)
c1ccc(N(c2ccccc2)c2nc(N3CCCC3)nc(-n3ccnc3)n2)cc1	WT yeast gro inh 78 (no result: hDAT+cocaine)
Nc1nc(CSc2nnnn2-c2ccccc2)nc(N2CCCc3ccccc32)n1	WT yeast gro inh 60
CCNc1nc(NCC)n2c(SC(C(=O)Nc3cc(Cl)cc(Cl)c3)c3ccccc3)nnc2n1 (centres undefined)	HCT116 PTEN-null 1.2, bCat KO growth 1.2 (no result: hDAT+cocaine)
CC(NC(=O)/C(C#N)=C/c1ccc(Cl)c([N+](=O)[O-])c1)c1ccccc1 (centres undefined)	HCT116 PTEN-null 1.2, bCat KO growth 1.6 (no result: hDAT+cocaine)
COc1cc(/C=N/OCC(=O)Nc2cc(C)on2)ccc1OCc1ccccc1	none (no result: hDAT+cocaine)
C/C(=N\NC(=S)NCc1ccccc1)c1ccc(Br)cc1	WT yeast gro inh 71.5 (no result: HCT116 PTEN-null, bCat KO growth, hDAT+cocaine)
FC(F)Oc1ccc(NC(=S)NCc2ccccc2)cc1Cl	WT yeast gro inh 58
CCc1nc2sc3ccccc3c(=O)c2c(=O)n1Cc1ccco1	hDAT+cocaine -7.3
O=C(CCS(=O)(=O)Cc1ccccc1)NCCc1ccccc1	none (no result: HCT116 PTEN-null, bCat KO growth, hDAT+cocaine)
COc1ccc(/C=N/NC(=O)CCSc2nc3ccccc3s2)cc1	none (no result: hDAT+cocaine)
Cc1cc(Br)ccc1NC(=O)CNC(=O)Cn1ncc(Cl)c(Cl)c1=O	none (no result: HCT116 PTEN-null, bCat KO growth, hDAT+cocaine)
CN(C)CCNc1ncnc2c1sc1nc(N3CCOCC3)c3c(c12)CC(C)(C)SC3	HCT116 PTEN-null 1.8, bCat KO growth 1.7
Cc1ccc(C)c(CSCC(=O)NCc2cccs2)c1	none (no result: HCT116 PTEN-null, bCat KO growth, hDAT+cocaine)
CN(C)c1ccc(N=Nc2ccccc2C(=O)OCC(=O)NCC2CCCCC2)cc1	WT yeast gro inh 64 (no result: hDAT+cocaine)
Cc1ccc2nc(/C(C#N)=N/O)[nH]c2c1	none
O=C(Nc1ccc(Cl)cc1)/C(=C/c1cccc(O)c1)c1nc2ccccc2s1	HCT116 PTEN-null 1.9, bCat KO growth 2.2 (no result: hDAT+cocaine)
Cc1cccc(N(C)C(=S)Oc2ccc3ccccc3c2)c1	WT yeast gro inh 62.2
CCOC(=O)N1CCN(C(=O)C2CCN(S(=O)(=O)c3cc(OC)ccc3OC)CC2)CC1	none (no result: HCT116 PTEN-null, bCat KO growth, hDAT+cocaine)
CCOC(=O)N1CCN(CC(O)COC2CC(C)CCC2C(C)C)CC1 (centres undefined)	WT yeast gro inh 77
O=C(NC(=S)N(Cc1ccccc1)c1ccccn1)C1CC1	none (no result: hDAT+cocaine)
CCOc1ccccc1C(=O)Nc1ccccc1O	none
COc1ccc(-n2nnnc2SC(C)C(N)=O)cc1 (centres undefined)	hDAT+cocaine -5.2
Cc1ccc(NC(=S)N(C)Cc2cn(C)c3ccccc23)cc1	none (no result: hDAT+cocaine)
Cc1nc(N2CCCCC2C)c2c(C)c(C(=O)Nc3ccccc3C(F)(F)F)sc2n1 (centres undefined)	WT yeast gro inh 75.3 (no result: HCT116 PTEN-null, bCat KO growth, hDAT+cocaine)
CNC(=S)NCCC(c1ccccc1)c1ccccc1	WT yeast gro inh 67.1 (no result: hDAT+cocaine)
COCCNC(=O)C1=C(N)C(C(=O)Nc2ccc(C)c(S(=O)(=O)N3CCCCC3)c2)SC1=Nc1ccc(C)cc1C (centres undefined)	none (no result: HCT116 PTEN-null)
Cc1cccc(N(Cc2cc3ccccc3[nH]c2=O)S(=O)(=O)c2ccccc2)c1	none (no result: hDAT+cocaine)
COc1cccc(N2CCN(Cc3nc(N)nc(Nc4ccccc4OC)n3)CC2)c1	none
N#CC1=C(N)N2C(=C(C#N)C1c1ccccc1)Sc1ccccc12 (centres undefined)	none
Cc1cccc(Cn2ncc(Cl)c(Cl)c2=O)c1	HCT116 PTEN-null 2.2, bCat KO growth 2.2
O=S(=O)(Nc1ccc(O)c(Sc2nc3ccccc3s2)c1)c1cccc2ccccc12	WT yeast gro inh 69 (no result: hDAT+cocaine)
COc1ccc([N+](=O)[O-])cc1NC(=O)CCC(=O)c1cccs1	none (no result: HCT116 PTEN-null, bCat KO growth, hDAT+cocaine)
CC1CCN(c2ccccc2NC(=S)NC(=O)c2cccs2)CC1	none
CCCCC(CC)Cn1c(O)c(/C=C2\C=NN=C2c2ccccc2)sc1=S (centres undefined)	HCT116 PTEN-null 1.6, bCat KO growth 2.1 (no result: hDAT+cocaine)
CCC(c1nnnn1Cc1ccco1)N(CCc1ccccc1)Cc1cc2cc(C)ccc2[nH]c1=O (centres undefined)	none (no result: HCT116 PTEN-null, WT yeast gro inh, bCat KO growth)
Cc1ccc(-n2nc3cc(C)c(NC(=S)NC(=O)/C=C/c4ccco4)cc3n2)cc1	bCat KO growth 5.5 (no result: hDAT+cocaine)
Fc1ccc(-c2csc(-c3ccncc3)n2)cc1	none (no result: HCT116 PTEN-null, bCat KO growth, hDAT+cocaine)
CSc1nccc(Oc2ccc(C#N)cc2)n1	none (no result: hDAT+cocaine)
COc1ccccc1C1(CCNS(=O)(=O)c2ccc(C)cc2)CCOC(C(C)C)C1 (centres undefined)	WT yeast gro inh 59 (no result: hDAT+cocaine)
CCOC(=O)C1CCN(C(=O)C(CC)c2ccccc2)CC1 (centres undefined)	none (no result: HCT116 PTEN-null, bCat KO growth, hDAT+cocaine)
Cc1nc(N2CCCCC2)c2c(-c3cccs3)csc2n1	WT yeast gro inh 69 (no result: HCT116 PTEN-null, bCat KO growth, hDAT+cocaine)
CC(C)Cn1c(N)c(C(=O)COC(=O)c2ccc(Cl)cc2)c(=O)n(C)c1=O	none (no result: HCT116 PTEN-null, bCat KO growth, hDAT+cocaine)
CN(C)CCCN1c2ccccc2CCc2ccccc21	none
OCCN1CCN(Cc2cccc(Oc3ccc(Cl)cc3)c2)CC1	none
Nc1c2c(nc3ccccc13)CCCC2	none
CCC1Sc2ccccc2N(CC(=O)NC2CCCCC2)C1=O (centres undefined)	none (no result: HCT116 PTEN-null, bCat KO growth, hDAT+cocaine)
c1coc(CNc2nc3ccccc3n2CCN2CCOCC2)c1	none
Cc1cc2oc(=O)cc(Cn3ncc(Cl)c(Cl)c3=O)c2cc1Cl	none (no result: HCT116 PTEN-null, bCat KO growth, hDAT+cocaine)
Clc1ccc2ncc(-c3nnnn3-c3ccccc3)c(-c3ccccc3)c2c1	WT yeast gro inh 70
O/N=C/c1ccc(OCc2ccccc2)c(Br)c1	none (no result: hDAT+cocaine)
COc1cccc(OCCN2CCN(c3ncnc4c3cnn4-c3ccccc3)CC2)c1	WT yeast gro inh 58.5
CCOc1cc(/C=C(\C#N)C(=O)NCc2cccnc2)ccc1O	none (no result: HCT116 PTEN-null, bCat KO growth, hDAT+cocaine)
N#CC1=C(S)N(c2ccccc2)C2(CCCCC2)NC1=O	none (no result: hDAT+cocaine)
Fc1ccc(NC(=S)Nc2ccccc2OC(F)F)cc1Cl	WT yeast gro inh 62 (no result: hDAT+cocaine)
COc1ccc(/C=C/C(=O)OCn2c(SC)nnc(C)c2=O)cc1OC	none (no result: HCT116 PTEN-null, bCat KO growth, hDAT+cocaine)
O=C(Cc1c[nH]c2ccccc12)Nc1ccc(N2CCOCC2)cc1	none (no result: HCT116 PTEN-null, bCat KO growth, hDAT+cocaine)
CCCCC1=CC2=CC(=O)C(C)(OC(=O)CC)C(=O)C2=CN1c1ccccc1 (centres undefined)	hDAT+cocaine -2.92 (no result: HCT116 PTEN-null, WT yeast gro inh, bCat KO growth)
COc1ccccc1C(=O)Nc1nc(-c2ccc(S(=O)(=O)N3CCOCC3)cc2)cs1	bCat KO growth 5.7
O=C(CN1CCN(S(=O)(=O)c2ccccc2)CC1)Nc1ccc2c(c1)CCC2	none (no result: hDAT+cocaine)
Cc1ccc(Nc2nc(N)nc(CN3CCN(c4ccccc4)CC3)n2)cc1Cl	none
Cc1ccc(C2(c3ccc(C)cc3)CC2C(=O)Nc2ccc([N+](=O)[O-])cc2O)cc1 (centres undefined)	HCT116 PTEN-null 3.3, WT yeast gro inh 88, bCat KO growth 2.3
CCCC1CC(C)(c2csc(Nc3ccc(OCC)cc3)n2)OC1=O (centres undefined)	WT yeast gro inh 69.0
Nc1nc(CN2CCN(c3ccccc3)CC2)nc(N2CCCc3ccccc32)n1	none
Cc1cccc(C)c1NC(=S)Nc1ccc(Cl)c(Cl)c1	WT yeast gro inh 80 (no result: HCT116 PTEN-null, bCat KO growth, hDAT+cocaine)
O=C(Nc1ccc(Cl)c(C(F)(F)F)c1)c1ccco1	WT yeast gro inh 72
Cc1ccccc1CSCC(=O)Nc1ccccc1-c1ccccc1	WT yeast gro inh 74 (no result: hDAT+cocaine)
Cc1ccsc1-c1n[nH]c(=S)n1CC(C)C	none (no result: hDAT+cocaine)
N/C(Cc1ccc(Cl)cc1)=N\OC(=O)c1ccc2ccccc2c1	none
Cc1ccc(NC(=O)c2onc(C)c2Cl)cc1	hDAT+cocaine -2.6
Cc1ccccc1Cn1nnc2c1C(=O)c1ccccc1C2=O	none
